# Reference: PubChem BioAssay (NCI)
# The panel holds about 79,000 compounds, 15% with a hit somewhere; the sample as a whole holds those more often. A number with no mark means an inactive call. Activity calls are given as the source filed them. Rule as the data show it: active = growth inhibition above about 70%; inactive = the rest.
# Assay: NCI Yeast Anticancer Drug Screen. Data for the mlh1 rad18 strain (AID 175)
# Conditions: S. cerevisiae mlh1 rad18 strain growth inhibition, hits give high values
# Procedure: Growth inhibition of yeast strains with defined genetic alterations is measured as a screen for potential anti-cancer activity. Selected strains with alterations in DNA damage repair or cell cycle control were exposed to compounds and growth inhibition was measured relative to vehicle treated controls. The strain used in this assay is mlh1 rad18
# [1] = at 5.0 µM (retest, dose inferred, filed as 0.5)
# [2] = at 50.0 µM (retest, dose inferred, filed as 5.0)
SMILES,growth inhibition [1],growth inhibition [2],growth inhibition (at 50.0 µM)
COc1ccc2c(c1)c1c(C)c3cnccc3c(C)c1n2CCCN,9%,18%,77.5% (active)
CCCCCCCCCCCCCCCC(=O)N(CCCN(CC)CC)C(C)CCCN(CC)CC (configuration not stated),85% (active),97% (active),17.7%
c1ccc(C2CC(c3ccc4ccccc4c3)=Nc3ccccc3S2)cc1 (configuration not stated),3%,76% (active),88.1% (active)
CCCCCCCCCCCC(=O)NCCc1ccc(O)c(O)c1,1%,96% (active),98% (active)
CN(C)c1ccc(C2CC(C)(N3CCCC3)Oc3cc4c(cc32)OCO4)cc1 (configuration not stated),12%,32%,33.5%
CC(c1ccc2ccccc2c1)c1c(F)cccc1C(=O)O (configuration not stated),-16%,61%,98.5% (active)
C=CCOc1cc(NC(=S)c2sccc2C)ccc1Cl,3%,91% (active),81.9% (active)
O=[N+]([O-])/C(C(Cl)=C(Cl)Cl)=C(/Cl)SCc1ccccc1,99% (active),99% (active),86.2% (active)
COc1ccc(C2=CC(=O)C=CC2=O)cc1,18%,89% (active),99.2% (active)
Cc1cc(O)c2c(c1)OC1(C)CCC3C(C)(C)CCCC34COC2C14 (configuration not stated),33%,97% (active),88.6% (active)
CC(C)=CCc1c2c(c(O)c3c(=O)c(-c4ccc(O)cc4O)coc13)C=CC(C)(C)O2,7%,95% (active),84.7% (active)
COc1ccc(S(=O)(=O)O)cc1-n1nc(C(=O)Nc2ccccc2)n[n+]1-c1cc(S(=O)(=O)[O-])ccc1OC,1%,-61%,63.9%
CCCCN(CCCC)CC(O)c1cc(-c2ccc(Cl)cc2)nc2c(-c3ccccc3)cccc12 (configuration not stated),0%,39%,66.7%
CN1C(/C=C/c2ccc(O)c3ncccc23)CCC2CCCC(O)C21 (configuration not stated),14%,96% (active),95.4% (active)
